Inconclusive results are not listed. Calls of active or inactive are those of the source. Unless noted, calls come from the whole dose curve; as a rule, active = well fitted cell-killing curve with a large enough effect in the repeat runs; inconclusive = weak or mixed curves, or effect the other way; inactive = no such curve, though single readings can be large or run the other way.
% is set by controls: 0 for no effect and ±100 for the full control effect; potency is the fitted concentration of half-maximal effect.

Sequence of Vitamin D3 receptor (Homo sapiens) (P11473 whole entry, looked up): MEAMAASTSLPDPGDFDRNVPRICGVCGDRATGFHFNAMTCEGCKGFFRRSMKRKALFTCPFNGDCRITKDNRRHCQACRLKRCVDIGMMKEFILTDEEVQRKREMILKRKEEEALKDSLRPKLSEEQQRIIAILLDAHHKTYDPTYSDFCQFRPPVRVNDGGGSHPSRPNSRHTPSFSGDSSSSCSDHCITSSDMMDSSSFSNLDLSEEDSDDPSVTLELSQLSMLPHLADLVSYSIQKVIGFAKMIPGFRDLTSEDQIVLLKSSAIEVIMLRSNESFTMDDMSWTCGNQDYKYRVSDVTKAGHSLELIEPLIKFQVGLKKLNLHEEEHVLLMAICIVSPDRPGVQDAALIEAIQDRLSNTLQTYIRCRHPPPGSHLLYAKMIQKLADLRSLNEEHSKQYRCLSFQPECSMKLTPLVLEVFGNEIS

One test concerns the target Vitamin D3 receptor (Homo sapiens) (UniProt P11473). Nature of the test: qHTS assay to identify small molecule antagonists of the vitamin D receptor (VDR) signaling pathway (AID 743223; active = well fitted inhibition curve with a large enough effect in the signal ratio in the repeat runs, not every such curve was filed as active; the % refers to the signal ratio). The conditions noted are these: VDR-UAS-bla HEK293T, beta-lactamase FRET ratio, 16 h; series mostly up to 61 µM; activity change, negative = inhibition: at the top concentration. Summed up:
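Beta-lactamase reporter read-out: FRET substrate fluorescence after 2 h at room temperature, following 16 h exposure of VDR-bla cells to test compound plus 3 nM (final) 1alpha,25-dihydroxyvitamin D3 agonist at 37C.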
In general terms: In qHTS, concentration-response curves come from the screen itself.
For `N#Cc1nc(Cl)c(Cl)c(Cl)c1Cl`, the Potency is 6.92 µM (active). As to `CCCCCCCCCC[N+](C)(CCCCCCCCCC)CCC[Si](OC)(OC)OC`, the “activity change, negative = inhibition” value is 6.87% (inactive).

For the compound `CCCCCCCCCCCCCCCCC(C(=O)O)C(O)(CC(=O)O)C(=O)O` (configuration not stated), the “activity change, negative = inhibition” value is -17.2% (inactive). The same measure, in the same setting: under `SC1CCCCC1` stands -3.12% [at 78.8 µM] (inactive); under `O=C1CCC/C=C\CCCCCCCCCC1`, 0.747% (inactive). Regarding `CCCCCCCCOC(=O)c1cc(O)c(O)c(O)c1`, the Potency was 54.9 µM (active). As for `CC(=O)[C@]1(O)Cc2c(O)c3c(c(O)c2[C@@H](O[C@H]2C[C@H](N)[C@H](O)[C@H](C)O2)C1)C(=O)c1ccccc1C3=O`, the Potency is 1.9 µM (active).

System in the next test: not listed separately
Nature of the test: qHTS assay to identify small molecule agonists of the vitamin D receptor (VDR) signaling pathway - cell viability counter screen (AID 743224). Note: nearly all actives have a fitted effect of over 50% in size. The conditions noted are these: VDR-bla HEK293T viability, CellTiter-Glo luminescence, 16 h; series mostly up to 62.6 µM; activity change, negative = cytotoxicity: at the top concentration. Summed up:
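Plated VDR-bla cells (4 h, 37C) received compound, incubated 16 h, then LiveBLAzer substrate 2 h RT; CellTiter-Glo added afterwards, luminescence read at 30 min.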
As to `N#Cc1nc(Cl)c(Cl)c(Cl)c1Cl`, the Potency was 11 µM (active). With `Clc1nc(C(Cl)(Cl)Cl)c(Cl)c(Cl)c1Cl`, the Potency was 49 µM (active). Regarding `CCCCCCCCCC[N+](C)(CCCCCCCCCC)CCC[Si](OC)(OC)OC`, the Potency was 6.92 µM (active). Take `Cc1ccc(Cl)c(N)c1Cl`: the Potency is 38.9 µM (active). On to `CCCCCCCCCCCCCCCCC(C(=O)O)C(O)(CC(=O)O)C(=O)O` (configuration not stated), for which the Potency was 26.6 µM (active). For the compound `SC1CCCCC1`, the “activity change, negative = cytotoxicity” value was -18.2% [at 81.1 µM] (inactive).

On to `COc1cc([C@@H]2c3cc4c(cc3[C@@H](O[C@@H]3O[C@@H]5CO[C@@H](C)O[C@H]5[C@H](O)[C@H]3O)[C@H]3COC(=O)[C@H]23)OCO4)cc(OC)c1O`, for which the Potency is 21.6 µM (active). `CN1CCN(c2ccccc2/C=C2\SCCN(c3ccc(Cl)c(Cl)c3)C2=O)CC1`: the Potency is 38.9 µM (active). On to `CCCCCCCCOC(=O)c1cc(O)c(O)c(O)c1`, for which the Potency was 24.5 µM (active).

As to `CN(C/C=C/c1ccccc1)Cc1cccc2ccccc12`, the Potency is 26.6 µM (active).

The record behind these values is PubChem BioAssay (Tox21).
